Test results published in PubChem BioAssay (NCI).
Compounds without any hit were thinned out: in the full panel of roughly 79,000, 15% have a hit. Unmarked numbers belong to inactive results. Calls of active or inactive are those of the source. Rule as the data show it: active = growth inhibition above about 70%; inactive = the rest.

Experiment: NCI Yeast Anticancer Drug Screen. Data for the mlh1 rad18 strain (AID 175)
Settings: S. cerevisiae mlh1 rad18 strain growth inhibition, hits give high values
Procedure: Growth inhibition of yeast strains with defined genetic alterations is measured as a screen for potential anti-cancer activity. Selected strains with alterations in DNA damage repair or cell cycle control were exposed to compounds and growth inhibition was measured relative to vehicle treated controls. The strain used in this assay is mlh1 rad18

[1] = at 5.0 µM (retest, dose inferred, filed as 0.5)
[2] = at 50.0 µM (retest, dose inferred, filed as 5.0)

Row | Structure (SMILES) | growth inhibition [1] | growth inhibition [2] | growth inhibition (at 50.0 µM)
1 | c1ccc(N=C2c3ccsc3C(=Nc3ccccc3)c3ccsc32)cc1 | 29% | 97% (active) | 85.6% (active)
2 | CC(=O)c1c2c(cc3c1CC1(C3)Cc3ccc4c(c3C1=O)CCC4)CCC2 (configuration not stated) | 7% | 6% | 36.4%
3 | O=C1c2ccccc2C(O)(C#Cc2ccccc2)c2cnccc21 (configuration not stated) | -5% | 96% (active) | 97.8% (active)
4 | CNc1ccc2c(c1)c1ccccc1n2C | 14% | 34% | 52%
5 | O=c1[nH]c(=S)[nH]c(-c2ccccc2)c1Cc1c(O)ccc2ccccc12 | -4% | 60% | 79.7% (active)
6 | Cc1ccc(N=C=C(c2ccccc2)c2ccccc2)cc1 | 30% | 77% (active) | 71.2% (active)
7 | Cc1ccc(-c2c3c(cc4cc(C)ccc24)C(=O)OC3=O)cc1 | -2% | 25% | 32.9%
8 | CCCCCCCCCCCCCCCCCO | -9% | -3% | 77.8% (active)
9 | COc1ccc(C(SCC(N)C(=O)O)(c2ccc(OC)cc2)c2ccc(OC)cc2)cc1 (configuration not stated) | -6% | 98% (active) | 96% (active)
10 | FC(F)(F)c1[nH]nc(-c2cc3ccccc3o2)c1N=NN1CCOCC1 | 100% (active) | 99% (active) | 99.5% (active)
11 | CCOc1ccc(-c2nc3ccc(-c4nc5ccc(N6CCN(C)CC6)cc5[nH]4)cc3[nH]2)cc1 | 57% | 98% (active) | 89% (active)
12 | Cc1ccsc1/C=N/Nc1ccc2ccccc2n1 | 25% | 84% (active) | 23.4%
13 | S=C(N/N=C1\C=Cc2ccccc2C1)N/N=C1\C=Cc2ccccc2C1 | 18% | 56% | 71% (active)
14 | Cc1cc(Cl)ccc1OCC(=O)Oc1c(Cl)c(Cl)c(Cl)c(Cl)c1Cl | 7% | 50% | 76% (active)
